Screening data from PubChem.
Hits are enriched below; roughly 3.7% of the tested compounds scored in any of these assays.
Tb PYK inh = inhibitors of Trypanosoma brucei pyruvate kinase; Q57TT1; TbPYK enzyme, Kinase-Glo Plus ATP luminescence, 45 min; Potency, µM (doses to about 76.8 µM), for inactives: top-dose activity, negative = inhibition, actives largely listed as inhibitors; 0.12% of 410,000 active; further: nearly all actives have a fitted effect of over 50% in size
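TbPYK + substrate in 50 mM TEA pH 7.2, 100 mM KCl, 10 mM MgCl2, 0.05% BSA, 0.01% Tween-20; cpd pinned; ADP 130 uM final; 45 min RT; Kinase-Glo Plus 10 min; luminescence endpoint.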
RE007 growth inh = less growth of the S. pombe RE007 Vpr strain; S. pombe RE007 Vpr strain, BacTiter-Glo ATP luminescence, 24 h; Potency, µM (highest dose often 92.2 µM), for inactives: at the highest dose activity change, negative = less growth, hits mostly inhibitors; 0.21% of 360,000 active; AID 651644; active means well fitted falling curve with a large enough effect; inconclusive means small, poorly fitted or top-dose-only effect; inactive means no such curve, though single readings can be large or run the other way; further: nearly all actives have a fitted effect of over 50% in size
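Fission yeast strain RE007, carrying one chromosomally integrated HIV-1 vpr copy, was seeded at OD 0.01 in PMG+AL medium with 23 nL pinned compound. After 24 h at 30 °C and 99% humidity, viability was read by BacTiter-Glo luminescence.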
FMDV antiviral = antivirals against foot and mouth disease virus | FMDV antiviral cell-based qHTS | Potency, µM (series often up to 57.9 µM), for the others: at the highest dose activity change, negative = inhibition, most hits filed as inhibitors | 1.2% of 410,000 active; calls by dose curve; tested in HEK293T cells; further: read-out not given here; nearly all actives have a fitted effect of over 45% in size
Sm TGR inh = inhibitors of Schistosoma mansoni thioredoxin glutathione reductase. Q962Y6. purified TGR, DTNB reduction, TNB absorbance 405 nm. Potency, µM (titrated, usually from 114 µM), for inactives: at the highest dose activity change, negative = inhibition, hits mostly inhibitors. 3% of 360,000 active. AID 485364; further: nearly all actives have a fitted effect of over 60% in size
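TGR 20 nM + NADPH 100 uM (dispensed conc.), cpd preinc 15 min RT; start with NADPH (500 uM addition) then DTNB (15 mM addition). Kinetic TNB absorbance, 405 nm filter. Four-parameter Hill fit across titration.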
Numbers without * were called inactive; [ ] = dose if it differs, or a comment. Unless noted, the call rests on the fitted dose curve; in most records, active means well fitted curve in the direction sought with a large enough effect; inconclusive means small, poorly fitted or top-dose-only effect, or another doubt; inactive means no such curve, though single readings can be large; an effect the other way counts as inactive or inconclusive. On the % scale 0 is the no-effect control and ±100 the full control effect; potency means the concentration at half of the fitted maximal effect.

What do the screens show for `O=C(/C=C/c1cccnc1)/C=C/c1cccnc1`?
Tb PYK inh: -22.4%; RE007 growth inh: inconclusive; FMDV antiviral: 11.2µM*; Sm TGR inh: 3.16µM*

How did CC[n+]1c(/C=C/Nc2ccccc2)oc2ccc(OC)cc21 do in these assays?
Tb PYK inh: -6.5%; RE007 growth inh: 0.7%; FMDV antiviral: -2.4%

Results for Cc1ccc(CNC(=O)C2CCC(CNS(=O)(=O)c3ccc(C)cc3)CC2)cc1 (configuration not stated) ?
Tb PYK inh: 5.4%[15.4 µM]; FMDV antiviral: 8.5%; Sm TGR inh: 33.4%

Results for CCc1ccc(NC(=O)C2CCN(c3ccc(Sc4ccc(C)cc4)nn3)CC2)cc1 ?
Tb PYK inh: -5.1%; FMDV antiviral: -16.9%; Sm TGR inh: 0.0%

Results for O=C(OC1CCOC1=O)c1ccc(CO)cc1 (configuration not stated) ?
Tb PYK inh: -3.3%; RE007 growth inh: 3.4%; FMDV antiviral: 22.0%; Sm TGR inh: 7.7%

Results for COCC1CCCN(c2nc(CN3CCN(C(=O)c4ccco4)CC3)nc3ccccc23)C1 (configuration not stated) ?
FMDV antiviral: 3.5%

How did CCCC(C)C(=O)OCC(=O)Nc1ccc(Br)cc1 (configuration not stated) do in these assays?
Sm TGR inh: 44.7µM*

How did CCOC(=O)c1ccc(NC(=S)N2CCN(CCN=CC3=C(O)CC(C)(C)CC3=O)CC2)cc1 do in these assays?
Tb PYK inh: -2.5%; RE007 growth inh: 37.3%; FMDV antiviral: -10.5%; Sm TGR inh: 1.12µM*

Results for CC(C)Oc1ccc(CN2CCc3nc(Nc4ccc5c(c4)OCCO5)ncc3C2)cc1 ?
Tb PYK inh: 3.3%; FMDV antiviral: -27.9%; Sm TGR inh: 1.5%

What do the screens show for `CCCN(CC#CCOc1ccc(OC)cc1)CCC`?
Tb PYK inh: 17.7%; RE007 growth inh: 2.7%; FMDV antiviral: -17.4%; Sm TGR inh: 12.6µM*

What do the screens show for `Cc1c(N=NC2=C(O)CCCC2=O)c(=O)n(-c2ccccc2)n1C`?
Tb PYK inh: -27.6%; RE007 growth inh: 4.2%; FMDV antiviral: -19.1%; Sm TGR inh: 17.8µM*

What do the screens show for `CCCCCCCCCCC1=C(C)C(=O)C(OC)=C(OC)C1=O`?
FMDV antiviral: -21.1%[97.4 µM]

Results for COc1ccccc1C1C=C(c2ccc(C)cc2)Nc2nnnn21 (configuration not stated) ?
Tb PYK inh: -2.4%; RE007 growth inh: -0.4%; FMDV antiviral: -3.4%; Sm TGR inh: -3.2%

How did O=C(CSc1ccc(-c2ccco2)nn1)NC1CCCC1 do in these assays?
Tb PYK inh: -3.7%; RE007 growth inh: 22.0%; FMDV antiviral: -2.7%; Sm TGR inh: 17.8µM*

Results for N#Cc1ccc(/C=C/C(=O)c2cccnc2)cc1 ?
Tb PYK inh: inconclusive; RE007 growth inh: 44.7µM*; FMDV antiviral: 39.8µM*; Sm TGR inh: 28.2µM*

What do the screens show for `CC[C@H](CO)NCCN[C@@H](CC)CO`?
Tb PYK inh: 1.0%[33.2 µM]

What do the screens show for `CCCOc1ccc(C(=O)Nc2cc3nn(-c4ccc(CC)cc4)nc3cc2C)cc1`?
Tb PYK inh: -1.0%; FMDV antiviral: 31.3%; Sm TGR inh: 1.1%

Results for N#CC(C#N)=NNc1ccc(S(=O)(=O)N2CCCC2)cc1 ?
Tb PYK inh: 0.7%; RE007 growth inh: -0.1%; FMDV antiviral: 31.6µM*; Sm TGR inh: 20µM*

What do the screens show for `N#C/C(=N\Nc1ccc(S(=O)(=O)N2CCCCCC2)cc1)C(N)=S`?
Tb PYK inh: -9.1%; RE007 growth inh: -3.9%; FMDV antiviral: 17.1%

Results for COc1ccc(-n2nc3c(c2NC(=O)c2cc4ccccc4o2)CS(=O)(=O)C3)cc1 ?
Tb PYK inh: -11.2%; RE007 growth inh: 10.3%; FMDV antiviral: -12.1%; Sm TGR inh: 50.1µM*

How did Cn1c(=O)[nH]c(=O)c2c1nc([N+](=O)[O-])n2Cc1ccccc1 do in these assays?
Tb PYK inh: -2.3%; RE007 growth inh: 5.7%; FMDV antiviral: 7.94µM*; Sm TGR inh: 1.78µM*

How did O=C(Nc1ccncc1)c1ccc2c(c1)C(=O)N(C1CCCCC1)C2=O do in these assays?
Tb PYK inh: 2.9%; RE007 growth inh: -12.7%; FMDV antiviral: 14.1µM*; Sm TGR inh: -1.3%

What do the screens show for `COc1ccc(C(=O)N2CCC(c3nc4ccccc4s3)CC2)cc1Cl`?
Tb PYK inh: 0.8%; FMDV antiviral: inconclusive; Sm TGR inh: -1.0%

Results for O=C(NCCc1nnc2n1CCN(Cc1c(F)cccc1F)CC2)c1ccc(F)cc1 ?
FMDV antiviral: -1.5%

Results for CCOC(=O)C1CCN(C(=O)Nc2ccc3nc(-c4ccco4)c(-c4ccco4)nc3c2)CC1 ?
Tb PYK inh: inconclusive; RE007 growth inh: -21.9%; FMDV antiviral: inconclusive; Sm TGR inh: 0.708µM*

Results for O=C(CCC(=O)c1ccc(F)cc1)OC1CCOC1=O (configuration not stated) ?
Tb PYK inh: 3.7%; RE007 growth inh: 0.5%; FMDV antiviral: 4.5%; Sm TGR inh: 50.1µM*

Results for CN1CCN(C(=O)C2=C[C@H](c3ccc(C(F)(F)F)cc3)C[C@H](OCCCCO)O2)CC1 ?
Tb PYK inh: -3.7%; RE007 growth inh: 8.5%; FMDV antiviral: -6.8%

How did O=C(Nc1cccc(Cl)c1)c1cc(S(=O)(=O)N2CCCc3ccccc32)ccc1F do in these assays?
Tb PYK inh: -5.2%; FMDV antiviral: -12.8%; Sm TGR inh: -2.8%

How did Cc1ccccc1-n1nc2c(c1NC(=O)c1cc3ccccc3o1)CS(=O)(=O)C2 do in these assays?
Tb PYK inh: -1.0%; RE007 growth inh: -1.3%; FMDV antiviral: -11.6%; Sm TGR inh: -18.8%

Results for COc1ccc(NC(=O)CSc2nncc3ccccc23)cc1 ?
Tb PYK inh: -1.9%; RE007 growth inh: -3.8%; FMDV antiviral: 17.9%; Sm TGR inh: 12.0%

What do the screens show for `C=CCNc1nnc(SC2CC(=O)N(c3ccc(OCCC)cc3)C2=O)s1` (configuration not stated)?
Tb PYK inh: -19.1%; RE007 growth inh: 11.2µM*; FMDV antiviral: -23.0%; Sm TGR inh: 3.98µM*

Results for COc1ccc(C)c2sc(N3CCN(C(=O)c4ccco4)CC3)nc12 ?
Tb PYK inh: -2.4%; FMDV antiviral: -18.4%; Sm TGR inh: -33.6%

What do the screens show for `Cc1ccc(S(=O)(=O)N2CCCNCC2)cc1`?
Tb PYK inh: -9.7%; RE007 growth inh: -11.8%; FMDV antiviral: -5.7%; Sm TGR inh: 15.8µM*

What do the screens show for `CC(C)c1ccc(NC(=O)c2ccc(F)c(S(=O)(=O)N3CCc4ccccc4C3)c2)cc1`?
Tb PYK inh: -1.3%[15.4 µM]; FMDV antiviral: inconclusive; Sm TGR inh: 7.8%
